From PubChem BioAssay
Tau ThT inhib = inhibitors of human tau fibril formation, thioflavin T binding; recombinant tau K18 P301L, heparin-induced fibrillization, ThT fluorescence; Potency, µM (top dose mostly 57.4 µM), for inactives: top-dose activity, negative = inhibition, hits mostly inhibitors; 270,000 compounds, 2.1% hits; AID 1460; also: potency is read from the fitted curve at half-maximal effect; nearly all actives have a fitted effect of over 55% in size
Target sequence (P10636 561-689 P618L limits assumed): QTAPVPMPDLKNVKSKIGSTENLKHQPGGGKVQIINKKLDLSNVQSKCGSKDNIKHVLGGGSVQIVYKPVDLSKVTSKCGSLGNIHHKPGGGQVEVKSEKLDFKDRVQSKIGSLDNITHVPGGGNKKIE
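Aggregation was driven by heparin (20 uM final) acting on recombinant tau […] bearing P301L in 100 mM sodium acetate pH 7; fibrils were detected with Thioflavin T.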
PNC assembly inh = blocks assembly of the perinucleolar compartment; activity change (PNC), negative = inhibition, % at 10 µM; PC3M PTB-GFP, PNC prevalence imaging, 16 h; stronger effect = lower value; 140,000 compounds, 3.1% hits;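 active = readout at or below -70, meaning at least 70% loss of cells showing the perinucleolar compartment, a nuclear body marking cancer cells; inconclusive = readout between -30 and a set limit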;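 also: plate controls were DMSO wells for no effect and camptothecin positive control wells for full effect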
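Compounds are pinned in duplicate onto adhered PC3M cells stably expressing GFP-tagged PTB and incubated 16 h at 37 C. Cells are then fixed, nuclei stained with Hoechst, and PNC-positive cells counted.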
TRb SRC2 PPI = inhibitors of human thyroid hormone receptor beta-SRC2 interaction. P10828. TRbeta-SRC2 peptide binding, fluorescence polarization; receptor liganded with 1 µM T3. Potency, µM (titrated, usually from 106 µM), without a hit: at the highest dose activity change, negative = inhibition, hits mostly inhibitors. 280,000 compounds, 0.065% hits;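 also: potency is read from the fitted curve at half-maximal effect; plate controls were bound peptide for no effect and peptide without receptor for full effect; nearly all actives have a fitted effect of over 50% in size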
Target sequence (P10828 whole entry, looked up): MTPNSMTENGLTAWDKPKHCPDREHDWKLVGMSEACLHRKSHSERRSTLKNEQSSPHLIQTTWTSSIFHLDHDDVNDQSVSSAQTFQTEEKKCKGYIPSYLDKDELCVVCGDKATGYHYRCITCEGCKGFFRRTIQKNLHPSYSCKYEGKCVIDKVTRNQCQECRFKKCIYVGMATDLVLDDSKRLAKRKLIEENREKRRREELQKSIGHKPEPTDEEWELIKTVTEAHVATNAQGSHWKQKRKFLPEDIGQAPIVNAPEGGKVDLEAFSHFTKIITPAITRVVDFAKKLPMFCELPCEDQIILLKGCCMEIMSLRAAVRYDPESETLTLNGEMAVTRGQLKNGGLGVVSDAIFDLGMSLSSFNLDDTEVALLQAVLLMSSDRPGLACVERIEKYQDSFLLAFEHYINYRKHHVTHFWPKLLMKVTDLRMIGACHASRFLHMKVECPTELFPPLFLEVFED
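Human TRb ligand-binding domain (0.6 uM) is mixed with 20 nM Texas Red SRC2 peptide and 1 uM T3; after compound addition and 5 hr at ambient temperature, polarization is measured and normalized to unbound and bound controls.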
Tau fluor counter = counter-screen for tau fibril formation inhibitors. tau K18 P301L (four-repeat tau fragment) Alexa594 fluorescence, heparin fibrillization. Potency, µM (titrated, usually from 57.7 µM), inactives show top-dose activity change, negative = decrease. 280,000 compounds, 0.93% hits. AID 1463; also: potency is read from the fitted curve at half-maximal effect; nearly all actives have a fitted effect of over 55% in size
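Human K18 P301L tau (15 uM unlabeled plus 0.24 uM Alexa 594-labeled, final) in 100 mM sodium acetate pH 7 was mixed with compound and 20 uM heparin and incubated 6 hr at 37 C.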
Tau FP inhib = inhibitors of human tau fibril formation. P10636. K18 P301L tau heparin fibrillization, Alexa594 FP, 6 h. Potency, µM (top dose mostly 57.7 µM), inactives show at the top dose activity, negative = inhibition, hits mostly inhibitors. 280,000 compounds, 0.39% hits; also: potency is read from the fitted curve at half-maximal effect; nearly all actives have a fitted effect of over 55% in size
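Human tau K18 […] P301L fragment, 15 uM unlabeled plus 0.24 uM Alexa 594-labeled tau (final), with compound and 20 uM heparin in 100 mM sodium acetate pH 7; 6 hr at 37 C, then Alexa 594 FP read.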
TexasRed fluor = counter-screen for TRb-SRC2 inhibitors: fluorescence interference. TRb/SRC2 Texas Red total fluorescence interference. Potency, µM (doses to about 106 µM), inactives show at the highest dose fluorescence change, negative = quenching. 280,000 compounds, 0.29% hits; active = well fitted curve in either direction with a large enough effect; inconclusive = small, poorly fitted or top-dose-only effect; also: potency is read from the fitted curve at half-maximal effect
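Flags fluorescent or light-absorbing compounds by total fluorescence, S + 2P, at 555 nm excitation and 632 nm emission. Mixture: 20 nM Texas Red SRC2 peptide, 0.6 uM human TRb LBD, 1 uM T3, 5% DMSO; compound exposure 5 h at ambient temperature.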
An asterisk follows results filed as active; ? = inconclusive; . = not tested or not shown; [ ] = another dose, or the depositor's remark. Compounds with a hit are over-represented: about 4.6% of the library has one in this group of screens. Unless noted, calls follow the shape of the dose curve; as a rule, active = well fitted curve in the direction sought with a large enough effect; inconclusive = small, poorly fitted or top-dose-only effect, or another doubt; inactive = no such curve, though single readings can be large; an effect the other way counts as inactive or inconclusive. Unless noted, % is scaled to controls: 0 for no effect and ±100 for the full control effect.

SMILES | Tau ThT inhib | PNC assembly inh | TRb SRC2 PPI | Tau fluor counter | Tau FP inhib | TexasRed fluor
COc1ccc(Nc2nc(-c3c(C)nc4ncccn34)cs2)cc1 | 8.9µM* | . | -6% | ? | -2% | -3%
Cc1[nH]c2ccccc2c1/C=N/Nc1ccc([N+](=O)[O-])cc1S(=O)(=O)Nc1ccc(Cl)cc1 | 3.2µM* | -23 | -18% | 3.2µM*[quencher] | 2% | -1%
O=c1c2ccccc2oc2nc(-c3ccco3)n(-c3ccccc3)c(=O)c12 | -8% | 2 | 0% | -16% | -4% | -2%
CC(=O)Nc1cc(C(=O)NCc2ccco2)ccc1Sc1ccc(F)cc1 | 7% | -17 | -24% | 5% | 9% | 2%
O=C(Nc1ccc(/C=C/c2nc3ccccc3o2)cc1)c1cccc(C(F)(F)F)c1 | ? | -27 | 1% | -22% | -5% | -4%
COc1cccc(NC2=Nc3cccc4cccc2c34)c1 | 11µM* | ? | 6% | ? | 15% | 4%
CC1(C)CC(=O)C(Sc2ccccc2[N+](=O)[O-])=C(O)C1 | -15% | -83* | 1% | -3% | -4% | -1%
COc1ccc2c(n1)Sc1nc3ccccc3nc1N2 | 1µM* | . | 2% | 4µM*[quencher] | 6% | 0%
C=CCN1C(=O)CSC1=Nc1cccc(O)c1 | 8% | -28 | 2% | 11% | 6% | -2%
O=C(O)c1ccc(Oc2c(C(F)(F)F)oc3cc(O)ccc3c2=O)cc1 | -2% | . | -2% | -2% | 3% | -1%
Cc1cccc(NC(=O)CSc2nc3ccc(NC(=O)COc4ccccc4F)cc3s2)c1 | ? | . | 8% | ? | ? | 11%
Cc1cc2c(cc1S(=O)(=O)N1CCC(C(N)=O)CC1)OCC(=O)N2 | -1% | . | -10% | -1% | 1% | -1%
Cc1cc(C)c(N)c(C(=O)O)c1 | -1% | . | 5% | 8% | 2% | 0%
COCCCNC(=O)c1nn(C)c2c1CS(=O)(=O)c1ccccc1-2 | -10% | . | -17% | -8% | 5% | 100µM*[quencher]
CCCC(=O)NNc1c2ccccc2nc2ccccc12 | ? | -4 | 16% | -21% | 5% | -4%
CCOC(=O)c1ccc(NC(=O)c2nc[nH]c2C(=O)N[C@@H](CC(C)C)C(=O)OCc2ccccc2)cc1 | ? | . | -1% | -30% | 8.9µM* | -2%
CCn1c(O)c(C2=NCCCC2)c2ccccc21 | -2% | ? | 0% | 0% | 1% | -1%
CCCOC(=O)c1cccc(Nc2nc(CCC)cc(=O)[nH]2)c1 | -6% | . | -7% | ? | 22µM* | ?
COc1ccc(S(=O)(=O)N[C@@H](Cc2ccccc2)C(=O)N2CC[C@@]3(O)CCCC[C@H]3C2)cc1 | -2% | -88* | 2% | -1% | 3% | 0%
Cc1csc(NC(=O)C2C3C=CC(C3)C2C(=O)O)n1 (stereo not given) | -3% | -27 | -1% | -6% | -6% | 0%
CCOC1(OCC)N=C(N)C2(C#N)C(c3cccc(C)c3)C12C#N (stereo not given) | -13% | -25 | -8% | 0% | -1% | 0%
Cc1ccc(NC(=O)Nc2ccc3snnc3c2)cc1C | 3% | . | 2% | ? | ? | 0%
CC(CN1CCOCC1)OC(=O)/C=C/c1ccccc1 (stereo not given) | -2% | . | 5% | -4% | -1% | -5%
O=C(OC1Cc2c(O)cc(O)cc2OC1c1cc(O)c(O)c(O)c1-c1c(C2Oc3cc(O)cc(O)c3CC2OC(=O)c2cc(O)c(O)c(O)c2)cc(O)c(O)c1O)c1cc(O)c(O)c(O)c1 (stereo not given) | 25µM* | . | 6% | 14µM*[quencher] | ? | -28%
CCOc1ccc(NC(=O)Cn2c(=O)n(Cc3ccc(C(=O)NCc4ccc5c(c4)OCO5)cc3)c(=O)c3ccccc32)cc1 | -3% | . | -4% | -21% | 28µM* | 0%
SMILES | Tau ThT inhib | PNC assembly inh | TRb SRC2 PPI | Tau fluor counter | Tau FP inhib | TexasRed fluor
O=C1/C(=C/c2ccncc2)SC(=S)N1Nc1ccccc1 | 18µM* | . | 5% | ? | ? | 2%
Cc1ccc(NC(=O)CSC2=C(C#N)C(c3ccc4c(c3)OCO4)CC(=O)N2)cc1C (stereo not given) | 1% | -100* | -2% | -25% | ? | -1%
CCOc1ccccc1NC(=O)C1=C(C)Nc2ncnn2C1c1sccc1C (stereo not given) | -14% | . | 2% | -22% | -3% | -7%
Cc1ccc(C)c(CSc2cn(CCNC(=O)c3cccs3)c3ccccc23)c1 | ? | . | 4% | 8.9µM*[quencher] | -12% | 1%
COc1ccc(-n2nc([N+](=O)[O-])c(=NCCc3ccc(C)cc3)n2O)cc1 | ? | . | 2% | ? | 14% | 0%
O=C1Nc2ccccc2/C1=N\N=C\C1=C(N2CCOCC2)C(=C\c2ccccc2)/CC1 | 7.1µM* | -26 | 7% | ? | ? | -1%
CCOC(=O)c1cc(C#N)c(C)nc1N(CC)CC | -4% | . | -5% | 6% | 1% | -1%
O=C(/C=C/c1ccccc1)N1CCC(Cc2ccccc2)CC1 | -11% | -3 | 1% | -5% | 3% | -5%
CCOC(=O)c1c(NC(=O)c2ccco2)n(C2CCCCC2)c2nc3ccccc3nc12 | 18µM* | 5 | ? | -29% | ? | 1%
COC(=O)C1C(=O)N2CCCSC2=C(C#N)C1c1cccs1 (stereo not given) | -10% | -12 | 2% | -1% | -3% | -1%
c1ccccc1 | . | . | -4%[5.17e+03 µM] | . | . | 1%[5.17e+03 µM]
CC1=NN(c2ccccc2)C(=O)/C1=C/c1cc2cc(C)ccc2nc1N1CCCCC1 | ? | -11 | ? | ? | -9% | -2%
CC1=NN(c2ccccc2)C(=O)C1(C)C | -3% | 117 | -2% | 1% | -3% | -5%
CCN(CC)c1ccc(/C=c2\sc3nnc(-c4ccccc4Cl)n3c2=O)cc1 | 7.1µM* | ? | 10% | -14% | -4% | 4%
COc1ccc(O)cc1 | . | . | 2% | . | . | -3%
O=C(CCc1ccccc1)Nc1c(F)c(F)c(F)c(F)c1F | 0% | ? | 5% | -1% | 9% | -1%
O=C1NN(c2ccc(Cl)c(Cl)c2)C(=O)/C1=C/c1cccc(OC(=O)c2cccs2)c1 | 16µM* | 6 | 7% | ? | ? | -14%
Cn1c2c(c(=O)n(C)c1=O)C(C(F)(F)F)(C(F)(F)F)N=C(C1CCCCC1)N2 | -13% | -93* | 8% | -17% | 4% | -1%
CCOC(=O)C1CCCCN1Cc1cccc(C(F)(F)F)c1 (stereo not given) | -14% | ? | 0% | -8% | -15% | -3%
CCC(C)NC(=O)CSC1=Nc2ccccc2C2=NC(CC(=O)NCc3ccccc3)C(=O)N12 (stereo not given) | -3% | -100* | -4% | 0% | 2% | -6%
